{
  "source": "PubChem BioAssay",
  "note": "A number with no mark means an inactive call. The rule behind the calls is not given here.",
  "data": [
    {"system": "Aerobactin synthetase IucA (Klebsiella pneumoniae hvKP1)", "assay": "IucA enzyme inhibition, primary screen, biochemical, Spectrum library (AID 1346200);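 note: 100% = wells without compound and 0% = wells lacking enzyme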", "conditions": "malachite green pyrophosphate, A620, at 8 µM, hits give low values", "units": {"activity remaining": "%"}, "values": [
      {"smiles": "O=c1cc(-c2ccc(O)cc2)oc2cc(O[C@@H]3O[C@H](CO)[C@@H](O)[C@H](O)[C@H]3O)cc(O)c12", "activity remaining": 101},
      {"smiles": "COC(=O)C1=CO[C@@H](C)[C@@H]2CN3CC[C@]4(C(=O)Nc5ccccc54)C3CC12", "note": "(stereo not given in full)", "activity remaining": 121},
      {"smiles": "CCCCCC(=O)Cc1cc(O)cc(O)c1C(=O)Oc1cc(CC(=O)CCCCC)c(C(=O)O)c(OC)c1", "activity remaining": 106},
      {"smiles": "Cc1onc(-c2ccccc2)c1C(=O)NC1C(=O)N2[C@@H]1SC(C)(C)[C@@H]2C(=O)O", "note": "(stereo not given in full)", "activity remaining": 106},
      {"smiles": "COc1ccc(C(=O)CC(=O)c2ccc(C(C)(C)C)cc2)cc1", "activity remaining": 104},
      {"smiles": "C[C@H]1CC2C([C@@H](O)C[C@@]3(C)C2CC[C@]3(O)C(=O)CO)[C@@]2(C)C=CC(=O)C=C12", "note": "(stereo not given in full)", "activity remaining": 115},
      {"smiles": "CC(=O)Oc1cc(OC(C)=O)c2c(c1)O[C@H](c1ccc(OC(C)=O)c(OC(C)=O)c1)[C@@H](OC(C)=O)C2", "activity remaining": 98},
      {"smiles": "NC(=O)c1ccccc1O", "activity remaining": 88.1},
      {"smiles": "CN(C)C(=O)Nc1ccc(Cl)c(Cl)c1", "activity remaining": 109},
      {"smiles": "CCCCC(=O)O[C@]1(C(=O)CO)[C@@H](C)CC2C3CCC4=CC(=O)C=C[C@]4(C)[C@@]3(F)C(O)C[C@@]21C", "note": "(stereo not given in full)", "activity remaining": 121},
      {"smiles": "COc1ccc2ccc(=O)oc2c1CC=C(C)C", "activity remaining": 106},
      {"smiles": "CN1CCc2cccc3c2C1Cc1ccc(O)c(O)c1-3", "note": "(stereo not given)", "activity remaining": 87.4},
      {"smiles": "N[C@@H](Cc1cc(I)c(Oc2cc(I)c(O)c(I)c2)c(I)c1)C(=O)O", "activity remaining": 117},
      {"smiles": "COc1ccc([C@@H](C)C(=O)c2ccc(O)cc2O)cc1", "activity remaining": 118},
      {"smiles": "COc1cc(C(=O)O[C@H]2CC[C@@]3(C)[C@@H]4CC[C@H]5[C@]6(O)C[C@H](O)[C@@]7(O)[C@@H](CN8C[C@@H](C)CC[C@H]8[C@@]7(C)O)[C@]6(O)C[C@@]53OC24O)cc(OC)c1OC", "activity remaining": 123},
      {"smiles": "NC(Cn1ccc(=O)c(O)c1)C(=O)O", "note": "(stereo not given)", "activity remaining": 118},
      {"smiles": "COc1ccc([C@@H]2CC(=O)c3c(O)cc(O)cc3O2)cc1O", "activity remaining": 115},
      {"smiles": "O=C1CN(/N=C/c2ccc([N+](=O)[O-])o2)C(=O)N1", "activity remaining": 78.3},
      {"smiles": "CCc1nc(N)nc(N)c1-c1ccc(Cl)cc1", "activity remaining": 108},
      {"smiles": "Cc1cccc(Nc2ccccc2C(=O)O)c1C", "activity remaining": 111},
      {"smiles": "OCc1ccccc1O[C@@H]1O[C@H](CO)[C@@H](O)[C@H](O)[C@H]1O", "activity remaining": 101},
      {"smiles": "CS(=O)(=O)c1ccc(C2=C(c3ccccc3)C(=O)OC2)cc1", "activity remaining": 87.7},
      {"smiles": "CC(C)[N+]1(C)C2CC[C@@H]1CC(OC(=O)C(CO)c1ccccc1)C2", "note": "(stereo not given in full)", "activity remaining": 109},
      {"smiles": "O=C(O)CCCCC1SCC2NC(=O)NC21", "note": "(stereo not given)", "activity remaining": 121},
      {"smiles": "C[C@H]1OC(n2cc(F)c(=O)[nH]c2=O)C(O)[C@@H]1O", "note": "(stereo not given in full)", "activity remaining": 121},
      {"smiles": "CO/N=C(\\C(=O)NC1C(=O)N2C(C(=O)OCOC(=O)C(C)(C)C)=C(/C=C\\c3scnc3C)CSC12)c1csc(N)n1", "note": "(stereo not given)", "activity remaining": 120},
      {"smiles": "NC(=O)c1cc[n+](CC2=C(C(=O)O)N3C(=O)C(NC(=O)C(c4ccccc4)S(=O)(=O)[O-])C3SC2)cc1", "note": "(stereo not given)", "activity remaining": 117},
      {"smiles": "Cc1ncc([N+](=O)[O-])n1CCO", "activity remaining": 75.6},
      {"smiles": "C=CC[C@@H]1/C=C(\\C)C[C@H](C)C[C@H](OC)[C@H]2O[C@@](O)(C(=O)C(=O)N3CCCC[C@H]3C(=O)O[C@H](/C(C)=C/[C@@H]3CC[C@@H](O)[C@H](OC)C3)[C@H](C)[C@@H](O)CC1=O)[C@H](C)C[C@@H]2OC", "activity remaining": 105},
      {"smiles": "NC(N)=Nc1nc(CSCC/C(N)=N\\S(N)(=O)=O)cs1", "activity remaining": 113},
      {"smiles": "CC(=O)S[C@@H]1CC2=CC(=O)CC[C@]2(C)[C@H]2CC[C@@]3(C)[C@@H](CC[C@@]34CCC(=O)O4)C12", "note": "(stereo not given in full)", "activity remaining": 106},
      {"smiles": "O=C(O)[C@H](O)[C@@](O)(Cc1ccc(O)cc1)C(=O)O", "activity remaining": 103},
      {"smiles": "COc1ccc(C(=O)/C=C/c2ccccc2)cc1", "activity remaining": 106},
      {"smiles": "CCC(C)C(=O)O[C@@H]1C[C@@]2(C)[C@H](c3ccoc3)OC(=O)CC23OC2(C)OC34[C@H](OC(=O)C(C)C)[C@@]3(O)[C@@H](OC(=O)C5(C)OC5C)[C@@]5(C)C[C@]3(O)[C@@](C)([C@H]5CC(=O)OC)C14O2", "note": "(stereo not given in full)", "activity remaining": 112},
      {"smiles": "CC1CCCC(C)N1NC(=O)c1ccc(Cl)c(S(N)(=O)=O)c1", "note": "(stereo not given)", "activity remaining": 121},
      {"smiles": "NS(=O)(=O)c1cc2c(cc1C(F)(F)F)NCNS2(=O)=O", "activity remaining": 107},
      {"smiles": "COc1ccc(-c2cc(=O)c3c(O)cc(O[C@H]4O[C@H](CO[C@@H]5O[C@@H](C)[C@H](O)[C@@H](O)[C@H]5O)[C@@H](O)[C@H](O)[C@H]4O)cc3o2)cc1", "activity remaining": 101},
      {"smiles": "COc1ccc(C2C(=O)c3ccccc3C2=O)cc1", "activity remaining": 119},
      {"smiles": "CCC(=O)OCC(=O)C1(OC(=O)CC)C(C)CC2C3CCC4=CC(=O)C=CC4(C)C3(Cl)C(O)CC21C", "note": "(stereo not given)", "activity remaining": 119},
      {"smiles": "NC(N)=N/N=C\\c1c(Cl)cccc1Cl", "activity remaining": 97}
    ]}
  ]
}
